These results are taken from publication PMC5540273 (PLoS ONE, 2017).

Details in all cases: concentration: 1 μM, replicates: in singlicate; n = 1
In test [1] the test system is LRRK2.
Test [2] deals with LTK.
In test [3] the test system is LYN.
Test [4] relates to T1, LZK.
T1 construct: gene MAP3K13

The test system of test [5] is MAK.
The test system of test [6] is MAP3K15.
Test [7] deals with MAP3K1.
The test system of test [8] is MAP3K2.
For test [9], the system named is MAP3K3.
The test system of test [10] is MAP3K4.
For test [11], the system named is MAP4K2.
Test [12] relates to MAP4K3.
Test [13] concerns MAP4K4.
Test [14] concerns MAP4K5.
Test [15] relates to MAPKAPK2.
For test [16], the system named is MAPKAPK5.
In test [17] the test system is MARK1.
In test [18] the test system is MARK2.
The subject of test [19] is MARK3.
In test [20] the test system is MARK4.
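Further: KINOMEscan kinase panel screen.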

`COc1cccc(C2=C(Nc3cc(Cl)c(O)c(Cl)c3)C(=O)NC2=O)c1` [SB-390767]: the “%Inh” value in test [1] worked out at 55%; in [2] it was 96.8%; in [3] it was 0%; in test [4], 0%; in test [5], 4%; in [6], 0%. The “%Inh” value in test [7] is 12%; in test [8], 0%; in [9] it was 0%; in [10] it was 7%; in [11], 0%; in test [12], 0%. The “%Inh” value in test [13] came to 0%; in [14], 1%; in test [15], 15%; in test [16], 0%; in [17] it was 0%; in test [18] it was 0%. For the same compound, the “%Inh” value in test [19] and in test [20] was 0% in each case.
For the compound `Cc1ccccc1Cn1ccn2c(=O)cc(N3CCOCC3)nc12` [GSK2269905], the “%Inh” value in [1], in test [2], in [3], in [4], in [5] and in [6] was 0% each time. The “%Inh” value came out at 2% in test [7]; 0% in test [8]; 0% in test [9]; 30% in [10]; 0% in [11]; 0% in [12]. The “%Inh” value in test [13] worked out at 0%; in [14], 0%; in test [15] it was 19%; in test [16] it was 0%; in [17], 99.2%; in [18], 0%. Also, the entries for the “%Inh” value in [19] and in test [20] were 0% and 96.6%, respectively.
`COc1ccc(Nc2nccc(N3CCC(NC(=O)C(C)c4ccc(Cl)cc4)C3)n2)cc1` (stereo not shown) [GSK1379735]: the “%Inh” value was 51% in test [1]; 61% in [2]; 0% in [3]; 0% in test [4]; 9% in test [5]; 11% in [6]. Moreover, the “%Inh” value in test [7] was 5%; in test [8], 0%; in [9], 0%; in test [10], 16%; in [11], 0%; in test [12], 11%. Besides, the “%Inh” value in test [13] was determined as 4%; in [14], 0%; in test [15], 32%; in test [16], 0%; in test [17] it was 0%; in [18], 0%. The “%Inh” value in test [19] is recorded as 12%; in [20], 0%.
Consider `COc1nccc(-c2c(-c3ccc(F)cc3)ncn2CCCN2CCOCC2)n1` [SB-282852], for which the “%Inh” value in test [1] amounted to 0%; in test [2] it was 0%; in test [3] it was 0%; in [4] it was 0%; in test [5], 29%; in test [6], 0%. Besides, the “%Inh” value in test [7] was 0%; in test [8], 0%; in [9] it was 13%; in test [10], 7%; in test [11], 0%; in test [12], 0%. The “%Inh” value amounted to 0% in test [13]; 0% in test [14]; 5% in test [15]; 0% in [16]; 0% in [17]; 7% in [18]. Also, the “%Inh” value in test [19] came to 24%; in test [20] it was 0%.
In the case of `CCc1ccc(-c2ccc3c(c2)-c2n[nH]cc2S(=O)(=O)N3C)cc1`, the “%Inh” value in [1] is listed as 0%; in test [2], 3%; in test [3] it was 0%; in test [4], 0%; in [5], 0%; in test [6], 0%. Also, the “%Inh” value in test [7] came out at 0%; in test [8], 0%; in test [9], 0%; in [10], 19%; in [11] it was 0%; in test [12], 15%. In addition, the “%Inh” value is on record as 15% in test [13]; 12% in test [14]; 0% in test [15]; 0% in test [16]; 0% in test [17]; 0% in [18]. For the same compound, the “%Inh” value in test [19] and in [20] was 0% throughout.
For `COC(=O)C(NC(=O)NC1CCN(c2ccnc(Nc3ccc(F)cc3)n2)C1)c1ccccc1` (stereo not shown) [GSK1379712], the “%Inh” value in [1] came out at 0%; in test [2], 30%; in test [3], 7%; in test [4], 18%; in [5] it was 0%; in test [6] it was 0%. For the same compound, the “%Inh” value was found to be 6% in [7]; 0% in test [8]; 0% in [9]; 6% in test [10]; 0% in test [11]; 0% in [12]. The “%Inh” value in test [13] was 1%; in [14], 2%; in test [15] it was 18%; in test [16], 6%; in test [17], 0%; in test [18], 7%. The “%Inh” value in [19] was 1%; in [20] it was 8%.
`NS(=O)(=O)c1cccc(N/C=C2\C(=O)Nc3ccc(S(=O)(=O)Cc4c(Cl)cccc4Cl)cc32)c1` [GSK398099]: the “%Inh” value in test [1] worked out at 0%; in test [2] it was 0%; in test [3], 0%; in test [4], 0%; in test [5], 28%; in test [6], 0%. In addition, the “%Inh” value came to 15% in test [7]; 0% in test [8]; 0% in [9]; 0% in test [10]; 0% in test [11]; 19% in [12]. The “%Inh” value came to 28% in test [13]; 0% in test [14]; 20% in [15]; 0% in test [16]; 0% in test [17]; 0% in test [18]. In addition, the “%Inh” value in test [19] and in [20] was 0% each time.
With `CS(=O)(=O)CCNCc1nc(-c2ccc3ncnc(Nc4ccc(OCc5ccccc5)c(Cl)c4)c3c2)cs1.Cl` [GW582764], the “%Inh” value is recorded as 12% in test [1]; 0% in [2]; 0% in test [3]; 36% in [4]; 26% in test [5]; 0% in [6]. For the same compound, the “%Inh” value in test [7] was 6%; in test [8], 3%; in test [9], 0%; in [10] it was 20%; in test [11], 0%; in test [12], 0%. In addition, the “%Inh” value worked out at 10% in [13]; 8% in test [14]; 21% in [15]; 0% in [16]; 0% in test [17]; 0% in [18]. The “%Inh” value in test [19] and in test [20] was 0% throughout.
With `Cc1ccc(NC(=O)Nc2ccccc2)cc1-c1ccc(C(=O)Nc2ccncc2)cc1` [GSK1398471], the “%Inh” value in [1] is reported as 0%; in test [2] it was 0%; in [3], 66%; in test [4], 0%; in [5] it was 17%; in test [6] it was 0%. For the same compound, the “%Inh” value was 8% in [7]; 0% in test [8]; 0% in test [9]; 0% in test [10]; 0% in test [11]; 2% in test [12]. Further, the “%Inh” value in [13] worked out at 1%; in [14], 0%; in test [15] it was 1%; in [16], 0%; in [17], 0%; in test [18], 1%. Also, the “%Inh” value in test [19] amounted to 45%; in test [20] it was 0%.
With `COc1ccc(CSc2nnc(-c3ccc4nccn4c3)o2)cc1C(F)(F)F`, the “%Inh” value in [1] is reported as 0%; in [2] it was 0%; in [3], 7%; in test [4] it was 18%; in test [5] it was 0%; in test [6], 13%. Further, the “%Inh” value in [7] turned out to be 15%; in test [8], 30%; in test [9], 9%; in test [10] it was 12%; in test [11], 37%; in test [12], 16%. Also, the “%Inh” value is reported as 7% in [13]; 3% in test [14]; 33% in test [15]; 27% in [16]; 10% in test [17]; 44% in test [18]. Moreover, the “%Inh” value in [19] worked out at 0%; in test [20], 6%.
Regarding `COc1ccc(Nc2nccc(N3CCC(NC(=O)C(C)c4ccc(Cl)cc4)CC3)n2)cc1` (stereo not shown) [GSK1379812], the “%Inh” value amounted to 0% in test [1]; 27% in [2]; 0% in test [3]; 36% in test [4]; 64% in test [5]; 0% in test [6]. In addition, the “%Inh” value in test [7] amounted to 12%; in [8], 0%; in test [9], 0%; in test [10], 15%; in test [11], 0%; in test [12], 0%. Besides, the “%Inh” value in test [13] turned out to be 3%; in test [14] it was 0%; in [15], 6%; in [16], 0%; in test [17], 15%; in test [18], 19%. The “%Inh” value is reported as 0% in test [19] and 22% in test [20].
